These results are taken from PubChem BioAssay.

Inconclusive results are not listed. Calls of active or inactive are those of the source.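 How the source made its calls, unless noted: active means cell viability at or below a set limit in both duplicate runs, the limit being the all-compound median minus 4 SD (cut at about 23% in these data, passing the limit was not always enough); inconclusive means no clear call, values can overlap the other calls; inactive means the rest.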

Assay [1] can be described thus: Her2 expression decrease, cell viability multiplex – SKBR3 breast tumor cells, AlphaScreen, ATP viability, primary screen (AID 461;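 active means Her2 level under about 52% in both replicate screens, with viability over 70% of control, limit read from the data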;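 on Her2 level: lower value means less Her2 protein in the cells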;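 on viability: percent of carrier control wells set as 100% viability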). Particulars: SKBR3 Her2 protein level, 18-24 h, measured here: SKBR3 viability, ATP luminescence, at 10 µM. (In general: Alpha assays give light when donor and acceptor beads are brought close together.)
The target in assay [2] is Receptor tyrosine-protein kinase erbB-2 (Homo sapiens) (UniProt P04626). The description is as above. Particulars: 18-24 h, at 10 µM, stronger effect = lower value.
Assay [3] can be described thus: reduced viability of SK-BR-3 breast cancer cells – cell-based, 24 h, human, pilot screen (AID 572;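 active means viability at or below 10% of carrier control in both of two separate runs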;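 further: compound exposure lasted between 18 and 24 h rather than exactly 24 h; 100% = carrier-treated control wells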). Particulars: SK-BR-3 viability, CellTiter-Glo luminescence, at 10 µM, stronger effect = lower value. (In general: Cellular ATP, detected with luciferase, serves as a proxy for viable cell number.)
Assay [4] in a line: HUVEC growth inhibition – cell-based, human, primary screen (AID 575;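 active means viability at or below 30% in both replicate assays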;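 further: 100% = median of untreated cell wells with 0.1% DMSO on each plate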). The conditions noted are these: HUVEC proliferation, CellTiter-Glo luminescence, 72 h; at 10 µM; stronger effect = lower value.
The nature of assay [5]: H69AR cell proliferation blockers – human, duplicate replicates, primary screen (AID 580;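 active means viability at or under a set limit in both replicates, limit being median viability minus 3 SD, cut at about 48% in these data, passing the limit was not always enough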;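 further: 100% = mean luminescence of untreated wells and 0% = no signal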). The conditions noted are these: H69AR lung tumor cells viability, ATP luminescence, 72 h; at 10 µM; stronger effect = lower value.
The nature of assay [6]: MRP1 drug-resistance reversers in H69AR cells – cell-based, doxorubicin co-treatment, pilot screen (AID 601;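 active means viability loss from added drug above about 55%, and viability with drug at most 40%, in both replicates, limit read from the data, passing the limit was not always enough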). Particulars: CellTiter-Glo, 72 h, at 10 µM; for differential viability (reversal): stronger effect = higher value.
The nature of assay [7]: yeast transport mutant growth inhibition pilot in 384-well plates, post-Golgi transport modulator project (AID 636; in the data active means inhibition above about 31%). Particulars: absorbance 615 nm, about 18 h, stronger effect = higher value.
The nature of assay [8]: growth suppression of yeast trafficking mutant, preliminary HTS, modulators of trafficking downstream of Golgi apparatus project, 1536-format plate, OD 615 nm (AID 637; in the data active means inhibition above about 30%). Particulars: yeast transport mutant growth, absorbance 615 nm, 18 h; stronger effect = higher value.
The nature of assay [9]: S. cerevisiae growth inhibition in permissive medium (OD615), pilot counter-assay for S. cerevisiae lifespan shortening project, permissive growth control (AID 705;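 active means growth inhibition above 25% in both replicates, a cutoff set 3 SD above the mean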). Particulars: OD615, 24 h, at 10 µM, stronger effect = higher value.
Assay [10] is described as follows: S. cerevisiae growth inhibition in restrictive medium, OD615, pilot screen, restrictive growth control, yeast lifespan reduction project (AID 706;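 active means growth inhibition above a set limit, 3 SD over mean compound inhibition, in both replicates, cut at about 43% in these data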;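 further: modified DeaD lifespan yeast strain shifted to restrictive glucose medium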). Particulars: OD615, 48 h, at 10 µM, stronger effect = higher value.
Assay [11] in a line: doxorubicin toxicity protection in MRP-1 cells – H69AR cells, CellTiter-Glo, duplicate, MRP-1 activator project, pilot screen (AID 807;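 active means viability increase at or above a cutoff of the median across tested compounds plus 3 SD, cut at about 8.5% in these data, passing the limit was not always enough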;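 further: compound pretreatment 18-22 h then 72 h combined with doxorubicin; 0% = doxorubicin alone and 100% = vehicle without doxorubicin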). The conditions noted are these: H69AR viability with doxorubicin, CellTiter-Glo luminescence; at 10 µM; stronger effect = higher value.
Assay [12] is described as follows: viability of HCT116 without oncogenic beta-catenin – human colon tumor cells, pilot screen (AID 823).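 Further: 0% = wells killed by 20 µM Hyamine and 100% = untreated DMSO cell wells.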 The conditions noted are these: HCT116 beta-catenin knockout viability, CellTiter-Glo, 60 h; at 10 µM; stronger effect = lower value.
Assay [13] is described as follows: viability of PTEN-null HCT116 cells – cell-based, HCT116 clonal line, CellTiter-Glo, pilot screen (AID 824;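 active means viability at or below 27.92% in each of two runs, the all-compound median minus 4 SD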;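 further: 0% = 20 µM Hyamine control and 100% = vehicle cell control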). The conditions noted are these: HCT116 PTEN-deleted viability, 60 h, at 10 µM, stronger effect = lower value.
Assay [14] can be described thus: RAM pathway blockade in budding yeast – dse1pr::URA3 reporter, 5-FOA selection, pilot screen (AID 869;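 active means inhibition over a set limit, the all-compound mean plus 3 SD, in both replicate runs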;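 further: 0% = DMSO wells with no growth and 100% = 10 µM 1-NA-PP1 with full growth; RAM network block rescues cells from 5-FOA so hits raise OD615 growth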). Particulars: S. cerevisiae dse1pr::URA3 5-FOA growth, OD615, 2 d; at 10 µM; stronger effect = higher value; strain carries analog-sensitive mutant Cbk1 kinase.
A short description of assay [15]: RAM signaling pathway blockade in yeast – S. cerevisiae, Pdr1DBD-CYC8 efflux-inhibited sensitized strain, primary screen (AID 1298;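 active means RAM network inhibition above 8.4% in each of two replicates, 3 SD over the compound average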;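 further: 0% = DMSO untreated cells without growth and 100% = 10 µM 1-NA-PP1 full growth; higher means more yeast growth rescued from 5-FOA killing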). Particulars: S. cerevisiae cbk1-as DSE1-URA3 strain, 5-FOA growth OD615, 2 d; at 50 µM; stronger effect = higher value.
The mark [16] stands for this setting: H69AR cells + 2 uM doxorubicin, measured here: viability with 2 uM doxorubicin, stronger effect = lower value.
Where [17] appears, read: H69AR cells, compound alone cytotoxicity.

Sequence of Receptor tyrosine-protein kinase erbB-2 (Homo sapiens) (P04626 whole entry, looked up): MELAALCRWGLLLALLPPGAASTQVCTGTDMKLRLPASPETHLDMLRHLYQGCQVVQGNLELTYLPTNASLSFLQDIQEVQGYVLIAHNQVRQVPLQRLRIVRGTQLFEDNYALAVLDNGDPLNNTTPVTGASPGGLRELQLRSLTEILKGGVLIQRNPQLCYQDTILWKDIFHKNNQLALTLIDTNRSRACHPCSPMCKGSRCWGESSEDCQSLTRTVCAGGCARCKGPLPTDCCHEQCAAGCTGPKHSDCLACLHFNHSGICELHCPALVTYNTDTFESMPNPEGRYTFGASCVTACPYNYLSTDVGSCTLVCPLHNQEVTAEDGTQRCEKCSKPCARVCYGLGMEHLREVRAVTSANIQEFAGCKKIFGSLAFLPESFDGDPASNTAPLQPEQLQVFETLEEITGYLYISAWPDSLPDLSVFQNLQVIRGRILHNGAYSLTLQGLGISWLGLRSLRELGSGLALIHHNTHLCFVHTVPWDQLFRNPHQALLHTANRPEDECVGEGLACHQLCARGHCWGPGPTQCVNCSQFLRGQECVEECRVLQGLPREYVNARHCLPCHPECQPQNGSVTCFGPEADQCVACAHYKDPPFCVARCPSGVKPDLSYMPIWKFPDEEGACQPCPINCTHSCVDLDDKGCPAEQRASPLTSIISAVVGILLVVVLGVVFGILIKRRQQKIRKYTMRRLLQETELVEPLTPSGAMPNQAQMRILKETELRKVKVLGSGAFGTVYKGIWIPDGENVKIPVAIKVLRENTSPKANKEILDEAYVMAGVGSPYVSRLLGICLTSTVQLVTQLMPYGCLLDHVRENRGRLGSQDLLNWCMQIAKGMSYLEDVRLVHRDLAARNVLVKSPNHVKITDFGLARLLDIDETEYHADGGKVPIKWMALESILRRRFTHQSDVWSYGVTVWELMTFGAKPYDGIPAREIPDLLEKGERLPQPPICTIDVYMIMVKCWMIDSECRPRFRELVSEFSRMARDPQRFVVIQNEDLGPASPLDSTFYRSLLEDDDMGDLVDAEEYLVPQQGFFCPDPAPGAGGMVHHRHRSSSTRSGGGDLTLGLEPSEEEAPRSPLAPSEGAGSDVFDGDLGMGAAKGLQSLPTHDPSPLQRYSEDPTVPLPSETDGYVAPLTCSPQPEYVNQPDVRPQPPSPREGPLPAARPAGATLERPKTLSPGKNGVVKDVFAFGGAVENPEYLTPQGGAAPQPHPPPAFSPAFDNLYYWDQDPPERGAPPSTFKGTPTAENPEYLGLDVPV

`O=C(Cn1nc(Cc2cccnc2)c2ccccc2c1=O)NCC1CCCO1` (centres undefined): the viability – broadly, a read-out of living cells in per cent, often relative to untreated cells – was 122% in [1]; 122% (inactive) in assay [3]; 99.2% (inactive) in [4]; 92.2% (inactive) in assay [5]; 95.4% in assay [6] (setting [16]); 92.2% in assay [6] (setting [17]). Besides, the viability in [12] was 105% (inactive); in assay [13], 99.1% (inactive). The Her2 level in assay [2] is 111% (inactive). For the same molecule, the differential viability (reversal) in assay [6] (H69AR cells + 2 uM doxorubicin) is -3.21% (inactive). The inhibition (usually the relative decrease from the control value, in per cent) was -3.33% (inactive) in assay [7], 3.5% (inactive) in assay [8] and 1.01% (inactive) in [14]. The growth inhibition in [9] is -1.69% (inactive); in [10] it was 6.33% (inactive). The viability increase in assay [11] was -1.12% (inactive). The RAM network inhibition in [15] is 5.65% (inactive).
With `CC1=C(C)CC2C(=O)N(c3cccc4ccccc34)C(=O)C2C1` (centres undefined), the viability in assay [1] is 104%; in assay [3] it was 104% (inactive); in assay [4] it was 80.1% (inactive); in assay [5] it was 85.7% (inactive); in assay [6] (setting [16]), 83.2%; in assay [6] (setting [17]), 85.7%. For the same molecule, the viability in assay [12] is 100% (inactive); in assay [13], 96.5% (inactive). The Her2 level in [2] was 114% (inactive). In addition, in assay [6] (H69AR cells + 2 uM doxorubicin), the differential viability (reversal) was 2.52% (inactive). For the same molecule, the inhibition was -6.53% (inactive) in [7], -11.3% (inactive) in assay [8] and 0.295% (inactive) in assay [14]. For the same molecule, the figures for the growth inhibition in [9] and in assay [10] were 75.2% (active) and 67.6% (active), respectively. For the same molecule, the viability increase in [11] was -0.78% (inactive). Besides, the RAM network inhibition in [15] is 2.23% (inactive).
As for `CC(C)(C)NC(=O)Cn1c(=O)oc2ccc(Cl)cc21`, the viability is 96% in assay [1]; 96% (inactive) in assay [3]; 96.5% (inactive) in assay [4]; 92.9% (inactive) in [5]; 64.1% in assay [6] (setting [16]); 92.9% in [6] (setting [17]). In addition, the values for the viability in assay [12] and in assay [13] were 106% (inactive) and 100% (inactive), respectively. Moreover, in assay [2], the Her2 level is 104% (inactive). In addition, in assay [6] (H69AR cells + 2 uM doxorubicin), the differential viability (reversal) is 28.8% (inactive). The inhibition in [7] is -2.4% (inactive); in assay [8] it was 0.83% (inactive); in assay [14] it was 0.38% (inactive). Moreover, the results for the growth inhibition in assay [9] and in assay [10] were 5.54% (inactive) and 5.01% (inactive), respectively. Moreover, the viability increase in assay [11] is -4.63% (inactive). Moreover, the RAM network inhibition in assay [15] was 7.56% (inactive).
As for `COc1ccc(C(=O)CN2C3=NCCCN3c3ccccc32)cc1OC`, the viability was 89% in [1]; 89% (inactive) in [3]; 81.3% (inactive) in [4]; 82.4% (inactive) in assay [5]; 77.1% in assay [6] (setting [16]); 82.4% in assay [6] (setting [17]). In addition, the figures for the viability in assay [12] and in [13] were 56.2% (inactive) and 64.7% (inactive), respectively. Further, the Her2 level in assay [2] is 109% (inactive). The differential viability (reversal) in assay [6] (H69AR cells + 2 uM doxorubicin) was 5.29% (inactive). Moreover, the inhibition is -0.39% (inactive) in [7], 2.5% (inactive) in [8] and 1% (inactive) in assay [14]. The values for the growth inhibition in assay [9] and in [10] were -6.53% (inactive) and -6.88% (inactive), respectively. For the same molecule, the viability increase in assay [11] is -2.15% (inactive). Further, the RAM network inhibition in [15] was 2.03% (inactive).
For `CC(=O)C1=C(N2CCCCC2)CCC1=O`, the viability in assay [1] was 86%; in [3], 86% (inactive); in assay [4], 109% (inactive); in assay [5], 98.3% (inactive); in assay [6] (setting [16]) it was 86.8%; in [6] (setting [17]), 98.3%. The viability was 94.5% (inactive) in assay [12] and 94.7% (inactive) in assay [13]. Moreover, the Her2 level in assay [2] was 101% (inactive). In addition, the differential viability (reversal) in [6] (H69AR cells + 2 uM doxorubicin) was 11.5% (inactive). Further, the inhibition in assay [7] was -5.81% (inactive); in assay [8], 5.33% (inactive). In addition, the growth inhibition was 2.54% (inactive) in assay [9] and 4.54% (inactive) in [10]. In assay [11], the viability increase was -2.01% (inactive). Further, the RAM network inhibition in assay [15] was 0.55% (inactive).
